# Records with an inconclusive call do not appear. Where a call stands in place of a potency, no number is given. Active and inactive are the calls of the source. Calls follow the shape of the dose curve; as a rule, active = well fitted curve in the direction sought with a large enough effect; inconclusive = small, poorly fitted or top-dose-only effect, or another doubt; inactive = no such curve, though single readings can be large; an effect the other way counts as inactive or inconclusive.
# Key:
# [1] = Quantitative High-Throughput drug screen in 47 multiple myeloma cell lines against the NCATS MIPE library collection: KMS12PE_JCRB cell viability assay (AID 1918972); conditions: KMS12PE myeloma viability, CellTiter-Glo ATP, 48 h; series mostly up to 45.8 µM; also: nearly all actives have a fitted effect of over 30% in size; also: potency is read from the fitted curve at half-maximal effect
# Summary of the method: (§1)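 Myeloma cell lines, 500 cells per well, exposed to MIPE 4.0 library compounds for 48 h at 37C, 5% CO2. Viability from ATP by CellTiter-Glo luminescence; normalised to DMSO (100%) and media-only (0%) wells.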
# [2] = Quantitative High-Throughput drug screen in 47 multiple myeloma cell lines against the NCATS MIPE library collection: NCIH929_DSMZ cell viability assay (AID 1918978); conditions: NCI-H929 myeloma viability, CellTiter-Glo ATP, 48 h; series mostly up to 45.8 µM; also: nearly all actives have a fitted effect of over 35% in size; also: potency is read from the fitted curve at half-maximal effect
# Summary of the method: (§2)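 500 cells/well per myeloma line exposed to pinned MIPE 4.0 compounds for 48 h at 37 °C, 5% CO2. Viability read as ATP by CellTiter-Glo luminescence, normalised to DMSO-only (100%) and media-only (0%) wells.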
# [3] = Quantitative High-Throughput drug screen in 47 multiple myeloma cell lines against the NCATS MIPE library collection: OCIMY1_PLB cell viability assay (AID 1918979); conditions: OCI-MY1 myeloma viability, CellTiter-Glo ATP, 48 h; series mostly up to 45.8 µM; also: nearly all actives have a fitted effect of over 35% in size
# Summary of the method: as §2
# [4] = Quantitative High-Throughput drug screen in 47 multiple myeloma cell lines against the NCATS MIPE library collection: KMS21BM_JCRB cell viability assay (AID 1918974); conditions: ATP luminescence, 48 h; viability: at 45.8 µM (top of the series) unless noted; also: potency is read from the fitted curve at half-maximal effect
# Summary of the method: (§3)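 Primary qHTS used for cherry-picking: cells at 500/well, library compounds for 48 h (37C, 5% CO2), luminescent ATP assay.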
# [5] = Quantitative High-Throughput drug screen in 47 multiple myeloma cell lines against the NCATS MIPE library collection: MM1S_ATCC cell viability assay (AID 1918980); conditions: MM1S myeloma viability, CellTiter-Glo ATP luminescence, 48 h; series mostly up to 45.8 µM; also: nearly all actives have a fitted effect of over 45% in size; also: potency is read from the fitted curve at half-maximal effect
# Summary of the method: as §2
# [6] = Quantitative High-Throughput drug screen in 47 multiple myeloma cell lines against the NCATS MIPE library collection: KMS26_JCRB cell viability assay (AID 1918975); conditions: KMS26 myeloma cells viability, CellTiter-Glo ATP, 48 h; series mostly up to 45.8 µM; also: nearly all actives have a fitted effect of over 45% in size; also: potency is read from the fitted curve at half-maximal effect
# Summary of the method: as §1
# [7] = Quantitative High-Throughput drug screen in 47 multiple myeloma cell lines against the NCATS MIPE library collection: MMM1_PLB cell viability assay (AID 1918976); conditions: MMM1 myeloma cells viability, CellTiter-Glo, 48 h; series mostly up to 45.8 µM; also: nearly all actives have a fitted effect of over 35% in size; also: potency is read from the fitted curve at half-maximal effect
# Summary of the method: as §2
# [8] = Quantitative High-Throughput drug screen in 47 multiple myeloma cell lines against the NCATS MIPE library collection: MOLP8_DSMZ cell viability assay (AID 1918977); conditions: MOLP8 myeloma viability, CellTiter-Glo ATP luminescence, 48 h; series mostly up to 45.8 µM; also: nearly all actives have a fitted effect of over 45% in size; also: potency is read from the fitted curve at half-maximal effect
# Summary of the method: as §2
# [9] = Quantitative High-Throughput drug screen in 47 multiple myeloma cell lines against the NCATS MIPE library collection: KMS20_JCRB cell viability assay (AID 1918973); conditions: CellTiter-Glo ATP, 48 h; series mostly up to 45.8 µM; also: potency is read from the fitted curve at half-maximal effect; nearly all actives have a fitted effect of over 45% in size
# Summary of the method: as §3
smiles,measurement,setting,value
CCOC(=O)O[C@]1(C(=O)OCCl)CC[C@@H]2[C@H]3CCC4=CC(=O)C=C[C@]4(C)[C@@H]3[C@@H](O)C[C@@]21C,Potency,[1],inactive
same,Potency,[2],inactive
same,Potency,[3],inactive
CS(=O)c1ccc(-c2nc(-c3ccc(F)cc3)c(-c3ccncc3)[nH]2)cc1 (stereo not given),Potency,[1],21.5 µM (active)
same,viability,[4],1.55% [at 92.2 µM] (active)
same,Potency,[3],inactive
same,Potency,[5],38.2 µM (active)
CN(C)Cc1cccc(N=C(c2ccccc2)c2c(O)[nH]c3cc(C(=O)N(C)C)ccc23)c1,Potency,[1],16.6 µM (active)
same,Potency,[4],9.35 µM (active)
same,Potency,[2],18.7 µM (active)
same,Potency,[5],16.6 µM (active)
CC1(C)S[C@H]2[C@H](NC(=O)[C@@H](N)c3ccc(O)cc3)C(=O)N2[C@@H]1C(=O)O,Potency,[1],4.18 µM (active)
same,Potency,[4],0.296 µM (active)
same,Potency,[5],5.9 µM (active)
COc1cc(NC(=O)c2ccc(-c3ccc(Cl)cc3)o2)cc(OC)c1,Potency,[1],20.9 µM (active)
same,Potency,[6],inactive
same,Potency,[2],2.64 µM (active)
same,Potency,[5],1.05 µM (active)
O=C1NC(=O)C(=Cc2ccc(-c3ccc(F)cc3)o2)S1,Potency,[1],4.18 µM (active)
same,Potency,[4],2.09 µM (active)
same,Potency,[7],11.8 µM (active)
same,Potency,[8],inactive
NC[C@@H]1O[C@@H](O[C@H]2[C@@H](O)[C@H](O[C@@H]3[C@@H](O)[C@@H](N)C[C@H](N)[C@H]3O[C@H]3O[C@H](CN)[C@@H](O)[C@@H](O)[C@H]3N)O[C@H]2CO)[C@H](N)[C@@H](O)[C@@H]1O,Potency,[1],inactive
same,Potency,[6],inactive
same,Potency,[2],inactive
same,Potency,[3],inactive
NC(=O)NN=Cc1ccc([N+](=O)[O-])o1,Potency,[4],5.9 µM (active)
same,Potency,[8],inactive
COc1ccc(-c2coc3cc(O)ccc3c2=O)cc1,Potency,[8],0.0059 µM (active)
same,Potency,[2],inactive
same,Potency,[5],inactive
CC(C)(C)c1cc(C(=O)O)c(NC(=O)Nc2ccc3[nH]ncc3c2)s1,Potency,[6],inactive
same,Potency,[7],inactive
same,Potency,[5],16.6 µM (active)
CC=CCC(C)C(O)C1C(=O)NC(CC)C(=O)N(C)CC(=O)N(C)C(CC(C)C)C(=O)NC(C(C)C)C(=O)N(C)C(CC(C)C)C(=O)NC(C)C(=O)NC(C)C(=O)N(C)C(CC(C)C)C(=O)N(C)C(CC(C)C)C(=O)N(C)C(C(C)C)C(=O)N1C (stereo not given),Potency,[5],inactive
CCC(CC)[C@H](NC(C)=O)[C@@H]1[C@H](O)[C@@H](C(=O)O)C[C@@H]1N=C(N)N,Potency,[3],inactive
same,Potency,[5],inactive
CC(=O)Oc1cc2c(s1)CCN(C(C(=O)C1CC1)c1ccccc1F)C2 (stereo not given),Potency,[6],2.96 µM (active)
same,Potency,[7],1.48 µM (active)
same,Potency,[5],0.833 µM (active)
COc1ccc(-n2c(C)c([N+](=O)[O-])c3ccc(O)cc32)cc1,Potency,[8],inactive
same,Potency,[3],inactive
same,Potency,[5],0.833 µM (active)
c1cc(-c2sc(-c3ccncc3)c(-c3ccncc3)c2-c2ccncc2)ccn1,Potency,[8],inactive
same,Potency,[2],8.33 µM (active)
same,Potency,[5],26.4 µM (active)
CC1(C)Cc2c(sc(NC(=S)NC(=O)c3ccccc3)c2C(=O)O)CO1,Potency,[5],18.7 µM (active)
COc1cccc(-c2cc(=O)c3ccccc3o2)c1N,Potency,[9],7.43 µM (active)
same,Potency,[8],inactive
same,Potency,[2],0.332 µM (active)
CCC(=O)O[C@]1(C(=O)CO)CC[C@H]2[C@@H]3CCC4=CC(=O)CC[C@]4(C)[C@@H]3CC[C@@]21C,Potency,[2],inactive
CN(C)Cc1ccc(-c2nc3cccc4c3n2CCNC4=O)cc1,Potency,[2],18.7 µM (active)
same,Potency,[3],inactive
same,Potency,[5],18.7 µM (active)
CCCCCN(C)CCC(O)(P(=O)(O)O)P(=O)(O)O,Potency,[6],inactive
same,Potency,[2],inactive
same,Potency,[3],inactive
same,Potency,[5],inactive
C=C1C(=O)OC(CCCCCCCC)C1C(=O)O (stereo not given),Potency,[8],inactive
CCc1ccc(C=C2SC(=S)NC2=O)cc1,Potency,[8],inactive
same,Potency,[2],inactive
CCOC(CN1C(=O)[C@](CC(=O)Nc2ccc(C)cc2)(NC(=O)Nc2ccc(C)cc2)c2ccccc21)OCC,Potency,[7],23.5 µM (active)
same,Potency,[8],inactive
Nc1ncnc2ccccc12,Potency,[8],inactive
same,Potency,[2],26.4 µM (active)
COc1ccc2cc(-c3nc(-c4ccc(S(C)=O)cc4)[nH]c3-c3ccncc3)ccc2c1 (stereo not given),Potency,[9],7.43 µM (active)
same,Potency,[8],inactive
same,Potency,[3],inactive
CO[C@H]1C[C@@H]2CC[C@@H](C)[C@@](O)(O2)C(=O)C(=O)N2CCCC[C@@H]2C(=O)O[C@H]([C@@H](C)C[C@@H]2CC[C@H](O)[C@H](OC)C2)CC(=O)[C@H](C)C=C(C)[C@@H](O)[C@@H](OC)C(=O)[C@H](C)C[C@H](C)C=CC=CC=C1C,Potency,[6],inactive
O=C(O)c1cc(O)c2c(c1)C(=O)c1cccc(O)c1C2=O,Potency,[7],2.15 µM (active)
same,Potency,[8],38.2 µM (active)
same,Potency,[5],inactive
O=C(NOCC(O)CO)c1cc(Br)c(F)c(F)c1Nc1ccc(I)cc1F (stereo not given),Potency,[6],inactive
same,Potency,[2],1.05 µM (active)
same,Potency,[3],inactive

# — PubChem BioAssay (NCATS)
